This note sets out measurements from PubChem BioAssay (EPA / NIEHS).

Activity calls are given as the source filed them. How the source made its calls: active means hit-call score of the fitted dose curve at least 0.9, where 1 is the maximum; inactive means score below 0.9.

System in the first assay: not listed separately
Put plainly: ATG_DR4_LXR_CIS: Attagene CIS-FACTORIAL HepG2 Assay for human Liver X Receptor (LXR), DR4 submotif (AID 2282929). The conditions noted are these: HepG2 Attagene DR4 cis-reporter, mRNA transcription; actives raise or lower the signal. The method, boiled down: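 Endogenous factor activity at a DR4 cis-element is read as reporter mRNA in transiently transfected HepG2 cells. Exposure lasts 24 h; transcripts are amplified, fluorescently labelled and sized by capillary electrophoresis, with DMSO as baseline.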
On to `CC1(C)[C@H]2CC[C@]1(C)C(=O)C2`, for which the call was inactive.
Still for that read-out and setting: to `Cc1ccc(N/N=c2\c(=O)cc/c(=N/Nc3ccc(S(=O)(=O)O)cc3)c2=O)c(C)c1` belongs “inactive”; to `O=S(=O)(O)c1cc(S(=O)(=O)O)c2ccc3c(S(=O)(=O)O)cc(S(=O)(=O)O)c4ccc1c2c43`, “inactive”; to `CCC(CC)C(=O)O`, “inactive”.
With `CCOC(=O)c1ccc(N(C)C)cc1`, the result was inactive.
Same read-out and setting: to `C=C(C)[C@@H]1CCC2=CCC[C@@H](C)[C@]2(C)C1` belongs “inactive”; to `CCCNC(=O)NS(=O)(=O)c1ccc(Cl)cc1`, “inactive”.
Turning to `Cc1ccc2c(c1)C(=O)c1ccccc1C2=O`, the result was inactive.
Same read-out and setting: to `COC(=O)c1c(C)cc(O)c(C)c1O` belongs “inactive”.
Same read-out and setting: to `C=C[Si](C)(C)O[Si](C)(C)C=C` belongs “inactive”; to `Cc1ccc(N)c([N+](=O)[O-])c1`, “inactive”.
The same measure, in the same setting: to `CCC(C)C=O` (stereo not given) belongs “inactive”.
`CC(=O)Oc1ccc(C)cc1`: the outcome was inactive.
On the same count and under the same terms, to `CC(C)c1ccc2cc(C(C)C)ccc2c1` belongs “inactive”; to `CCC(CO)CO`, “inactive”; to `O=c1cc(-c2ccccc2)oc2ccccc12`, “inactive”.
Same read-out and setting: under `CC1=CC[C@H]2C[C@@H]1C2(C)C` stands “inactive”.

The target in another assay is Aryl hydrocarbon receptor (Homo sapiens) (UniProt P35869). In words: ATG_Ahr_CIS: Attagene CIS-FACTORIAL HepG2 Assay for human Aryl Hydrocarbon Receptor (Ahr) (AID 2282930). The conditions noted are these: HepG2 AhR cis-factorial reporter transcription; actives raise or lower the signal. The essentials: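 Transient MRTU transfection of HepG2 → 24 h compound exposure → total RNA, oligo(dT) RT → PCR, 6-FAM extension, HpaI cut → CE fluorescence. DMSO = baseline; bidirectional curve fit.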
Sequence of Aryl hydrocarbon receptor (Homo sapiens) (P35869 whole entry, looked up): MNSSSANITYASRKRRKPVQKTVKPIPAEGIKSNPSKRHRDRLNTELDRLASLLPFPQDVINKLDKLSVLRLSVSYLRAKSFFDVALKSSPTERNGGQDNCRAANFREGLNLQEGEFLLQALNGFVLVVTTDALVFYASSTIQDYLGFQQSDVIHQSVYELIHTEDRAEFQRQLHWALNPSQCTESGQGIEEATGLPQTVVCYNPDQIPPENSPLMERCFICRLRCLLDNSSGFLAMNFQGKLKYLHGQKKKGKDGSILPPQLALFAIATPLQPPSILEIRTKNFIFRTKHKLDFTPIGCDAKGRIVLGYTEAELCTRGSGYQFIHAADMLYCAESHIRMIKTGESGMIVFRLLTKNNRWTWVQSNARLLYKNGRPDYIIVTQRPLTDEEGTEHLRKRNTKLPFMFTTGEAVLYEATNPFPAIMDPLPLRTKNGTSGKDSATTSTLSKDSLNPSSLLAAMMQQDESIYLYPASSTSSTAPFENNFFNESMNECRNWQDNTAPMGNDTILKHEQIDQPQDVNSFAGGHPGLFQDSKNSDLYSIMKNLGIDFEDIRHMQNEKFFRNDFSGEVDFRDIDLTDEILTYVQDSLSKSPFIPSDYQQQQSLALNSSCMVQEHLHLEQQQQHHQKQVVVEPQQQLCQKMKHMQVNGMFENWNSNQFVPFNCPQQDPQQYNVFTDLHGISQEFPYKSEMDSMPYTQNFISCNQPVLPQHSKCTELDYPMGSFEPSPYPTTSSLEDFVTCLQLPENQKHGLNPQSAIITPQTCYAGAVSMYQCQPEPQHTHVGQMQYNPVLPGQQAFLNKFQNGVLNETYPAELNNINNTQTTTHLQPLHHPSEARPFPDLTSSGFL
With `Cc1cc(=O)n(-c2ccccc2)n1C`, the call was inactive.
Still for that read-out and setting: under `C=C[Si](OC(C)=O)(OC(C)=O)OC(C)=O` stands “inactive”.
With `COC=O`, the call was inactive.
With `C=CC=CC=CCCCCC`, the result was inactive.
On the same count and under the same terms, under `C1CN(SSN2CCOCC2)CCO1` stands “inactive”.
By AC50 is commonly meant the concentration at which the activity in the assay is half-maximal. For `O=C1c2ccccc2C(=O)C1c1nc2ccccc2c(Br)c1O`, the AC50 was 0.388 µM (active).
With `NNC(=O)c1cccc(C(=O)NN)c1`, the result was inactive.
As for `CC(=O)Nc1ccc2c(c1)Cc1cc(NC(C)=O)ccc1-2`, the compound was called inactive.
Same read-out and setting: under `COCc1c(C(C)C)nc(C(C)C)c(/C=C/[C@@H](O)C[C@@H](O)CC(=O)O)c1-c1ccc(F)cc1` stands “inactive”; under `COC(F)(F)C(F)(C(F)(F)F)C(F)(F)F`, “inactive”.
On to `Nc1ccc(N=Nc2ccccc2)c(N)n1`, for which the AC50 was 23.5 µM (active).
Take `CC(C)(C)c1n[nH]c(=O)n(N)c1=O`: the call was inactive.
On to `COc1ccc2nc(N)sc2c1`, for which the AC50 was 3.17 µM (active).
Turning to `CC1(C)O[C@@H]2C[C@H]3[C@@H]4C[C@H](F)C5=CC(=O)C=C[C@]5(C)[C@@]4(F)[C@@H](O)C[C@]3(C)[C@]2(C(=O)CO)O1`, the outcome was inactive.
For the compound `CCC(=O)Oc1ccc(/C(CC)=C(\CC)c2ccc(OC(=O)CC)cc2)cc1`, the call was inactive.
Still for that read-out and setting: to `c1ccc(CNCc2ccccc2)cc1` belongs “inactive”; to `CCCCCCCCCCC=CC#N`, “inactive”.
Take `CCOC(=O)N1CCC(=C2c3ccc(Cl)cc3CCc3cccnc32)CC1`: the call was inactive.
Take `NC(=O)NNC(N)=O`: the result was inactive.
Take `O=P(O)(O)Oc1ccccc1`: the result was inactive.
The same measure, in the same setting: under `CCCCC(CC)COC(=O)c1ccccc1O` (stereo not given) stands “inactive”.
With `C[C@]12C=CC(=O)C=C1CC[C@@H]1[C@@H]2[C@@H](O)C[C@@]2(C)[C@H]1CC[C@]2(O)C(=O)CO`, the call was inactive.
In the case of `O=Cc1ccc(CO)o1`, the outcome was inactive.
